Assay results published in PubChem BioAssay (NCI).
Values joined by “and” are separate entries in the source; they are usually repeats but may differ in a detail not shown here. Equal entries are not always repeated. About 83,000 compounds went through this panel and 20% of them were active in at least one assay; those are over-represented in the sample as a whole.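 Treatment: one concentration, 48 hours, 96-well format. Scoring: percent growth, with anything below 10 considered active.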 Values without a mark were called inactive. Active and inactive are the calls of the source.

The molecules below were run on MDA-MB-468 breast (assay: NCI-60 one-dose screen, 48 h (100 = growth as untreated, 0 = no growth, -100 = all killed)). Settings: 10 µM unless noted.
In the case of C=C(CN1CC=CCC1)[C@@H]1CC[C@]2(C(=O)OC)CC[C@]3(C)[C@H](CC[C@@H]4[C@@]5(C)CC[C@H](OC(C)=O)C(C)(C)[C@@H]5CC[C@]43C)[C@@H]12, the growth is reported as 55.6%. In the case of S=C(Sc1ccc(Cl)cc1)Sc1ccc(Cl)cc1, the growth is reported as -37.6% (active). With Cc1ccc2c(n1)C(=O)C(Cl)=C(Nc1ccc(C)c(C)c1)C2=O the growth was -25.3% (active). For O=S(=O)(NCCNc1cc(-c2cn(-c3ccccc3)nc2-c2cccc(O)c2)ccn1)c1ccc(Br)cc1, the growth was -28.5% (active). Work on CC(=O)O[C@]1(C(C)=O)CCC2C3C[C@H](C)C4=CC(=O)CC[C@]4(C)C3CC[C@@]21C (stereo not given in full) yielded a growth of 86.4%. With CNC(=O)c1cc(Oc2ccc3c(c2)sc2nc(-c4ccc(N)cc4)cn23)ccn1 the growth was 40.6%. For Oc1c(CN2CCCC2)cc(COCc2ccc(Br)cc2)c2cccnc12, the growth was -28.2% (active). In the case of Brc1ccc2[nH]cc(-c3nc(-c4c[nH]c5ccncc45)cs3)c2c1, the growth is reported as -71.4% (active). In the case of COc1ccc(S(=O)(=O)NC2c3ccccc3CC2O)cc1OC (stereo not given), the growth is reported as 111%. Cc1nc(Sc2nc3ccc([N+](=O)[O-])cc3s2)sc1C was tested, and the growth was 6.67% (active). CN(C)c1ccc(/C=C\C(=O)c2ccccc2)cc1 was tested, and the growth was 84.8% and 88.3% and 83.9%. With CCN(CC)c1ccc2nc3c4ccccc4c(=O)cc-3n(-c3ccccc3)c2c1 the growth was -17.5% (active). With OC(CCN1CCCCC1)(c1ccccc1)c1ccccc1 the growth was 101%. Cn1cc(-c2nnc(-c3cn(C)c4ncccc34)s2)c2ccccc21 showed a growth of 12.6%. NC1CC2(CCN(c3cnc(C(=O)Nc4cc(F)cc5cccnc45)cn3)CC2)C1 was tested, and the growth was 50.6%. In the case of CCCCCCCCCCCCCCCCC(=O)O, the growth is reported as 102%. O=C1OC[C@H]2[C@H](c3ccc(O)c(O)c3)c3cc(O)c(O)cc3C[C@H]12 gave a growth of 93.3%. CC[C@@H]1NC(=O)[C@H]([C@H](O)[C@H](C)C/C=C/c2ccc(CN3C(=O)CCCC3=O)cc2)N(C)C(=O)[C@H](C(C)C)N(C)C(=O)[C@H](CC(C)C)N(C)C(=O)[C@H](CC(C)C)N(C)C(=O)[C@@H](C)NC(=O)[C@H](C)NC(=O)[C@H](CC(C)C)N(C)C(=O)[C@H](C(C)C)NC(=O)[C@H](CC(C)C)N(C)C(=O)CN(C)C1=O gave a growth of 13.4%. With O=C1/C(=C/c2ccccn2)CCc2ccccc21 the growth was 98.4%. Cc1ccc(O)c(C(=O)O)c1 gave a growth of 106%. O=C(O)CCCCCNC(=O)OCc1ccccc1 gave a growth of 116%. For Oc1ccc(C#CCOc2ccccc2)cc1CNCCN(Cc1ccccn1)Cc1ccccn1, the growth was -10.4% (active). In the case of COc1cc(NC2=C(Cl)C(=O)c3nc(C)ccc3C2=O)cc(OC)c1, the growth is reported as -78.5% (active). In the case of CCc1cccc(C)c1NC(=O)c1sc2nc3c(cc2c1N)CCCCC3, the growth is reported as 10.8%. COc1cc(NC(=O)Nc2cccc(-c3cc(=O)c4c(OC)c(OC)c(OC)cc4o3)c2)cc(OC)c1OC was tested, and the growth was 40.4%. In the case of CCN(CC)CCCNc1cc(OC)cc2cccnc12, the growth is reported as 59%. With C=CC[n+]1c(/C=C2\Sc3ccccc3N2C)sc(-c2ccccc2)c1-c1ccccc1 the growth was 1.16% (active). For O=C(O)c1cccc2c1-c1ccccc1C2=O, the growth was 116%. O=C1/C(=C\c2ccc[nH]2)c2ccccc2N1c1ccccc1 was tested, and the growth was 0.806% (active). In the case of O=C(c1cccc(Br)c1)N1CCN(c2ccnc3cc(Cl)ccc23)CC1, the growth is reported as 66%. C[n+]1ccc(Nc2ccc(NC(=O)c3ccc(Nc4cc[n+](C)c5ccc(N)cc45)cc3)cc2)cc1 showed a growth of 94.8%. CCCCCCCCCC(=O)NC(C)(C)C(=O)N1CCC[C@H]1C(=O)N[C@@H](CC(C)C)C(=O)N[C@@](C)(CC)C(=O)N[C@@H](CCC(N)=O)C(=O)N[C@H](CCC(N)=O)C(=O)NC(C)(C)C(=O)NC(C)(C)C(=O)N[C@@H](CCC(N)=O)C(=O)N[C@H](CC(C)C)C(=O)N[C@H](CO)CC(C)C was tested, and the growth was -94.3% (active) and -88.5% (active). For CCN1CCC2(CC1)NC(=O)c1c(c3ccc(Cl)c(Cl)c3n1C)C2C#N (stereo not given), the growth was -16.3% (active). With CS(=O)(=O)Nc1cc(-c2ccc3ncnc(Nc4ccc(F)c(Cl)c4)c3c2)ccc1Cl the growth was -32% (active). COc1cccc(/C=C/C(=O)c2c(C)nc3ccccc3c2/C=C/c2ccccc2)c1OC was tested, and the growth was 43.3%. Cc1nc2n[nH]c(N)c2nc1C gave a growth of 100%. Work on COc1ccc(-c2cc(-c3ccc(N(C)C)cc3)n3c(n2)nc2ccccc23)cc1 yielded a growth of 50.8%. Molecule CC(C)(CCc1ccccn1)C(=O)CCCc1ccccn1 has a growth of 107%. Molecule CC1(C)C(=O)CC[C@]2(C)[C@H]3C(=O)C=C4[C@@H]5C[C@@](C)(C(=O)NCCNCCN)CC[C@]5(C)CC[C@@]4(C)[C@]3(C)CC[C@@H]12 has a growth of 114%. Work on CCOC(=O)c1c2c(n3ccccc13)C(=O)c1ncccc1C2=O yielded a growth of 80.8%.
